# Experimental data published in paper PMC11062922 (Nature Chemical Biology, 2023).
# Like-named read-outs stand apart in the source and are kept apart here.
# Key:
# Design in all cases: species or system human, MV4-11 + K-562 + COLO205 + SK-N-BE2 + OVCAR-8
# CSNK1D = conditions: read-out: apparent Kd, n = 1
# CSNK1E = conditions: read-out: apparent Kd, n = 1
# MAPK10 = conditions: read-out: apparent Kd, compound concentrations: 100 nM and 1000 nM (sheet 'Samples'), n = 1
# MAPK14 = conditions: read-out: apparent Kd, n = 1
# MAPK9 = conditions: read-out: apparent Kd, compound concentrations: 100 nM and 1000 nM (sheet 'Samples'), n = 1
# CLK1 = conditions: read-out: apparent Kd; compound concentrations: 100 nM and 1000 nM (sheet 'Samples'), CATDS: 8.2490921109223694E-2; n = 1
# CLK4 = conditions: read-out: apparent Kd, compound concentrations: 100 nM and 1000 nM (sheet 'Samples'), n = 1
# FER = conditions: read-out: apparent Kd; compound concentrations: 100 nM and 1000 nM (sheet 'Samples'), CATDS: 0.191525182518377; n = 1
# FES = conditions: read-out: apparent Kd; compound concentrations: 100 nM and 1000 nM (sheet 'Samples'), CATDS: 0.141762780842772; n = 1
# IGF1R = conditions: read-out: apparent Kd; compound concentrations: 100 nM and 1000 nM (sheet 'Samples'), CATDS: 0.28711469302714299; n = 1
# INSR = conditions: read-out: apparent Kd; compound concentrations: 100 nM and 1000 nM (sheet 'Samples'), CATDS: 0.56670438264140999; n = 1
# PLK1 = conditions: read-out: apparent Kd; compound concentrations: 100 nM and 1000 nM (sheet 'Samples'), CATDS: 8.4906950641747497E-2; n = 1
# PTK2 = conditions: read-out: apparent Kd; compound concentrations: 100 nM and 1000 nM (sheet 'Samples'), CATDS: 8.5472412677607995E-2; n = 1
# CSNK2A2 = conditions: read-out: apparent Kd; compound concentrations: 100 nM and 1000 nM (sheet 'Samples'), CATDS: 0.28231341025767498; n = 1
# PDXK = conditions: read-out: apparent Kd; compound concentrations: 100 nM and 1000 nM (sheet 'Samples'), CATDS: 0.33190254365372501; n = 1
# MAPKAPK2 = conditions: read-out: apparent Kd, n = 1
# IARS = conditions: read-out: apparent Kd; compound concentrations:100 nM and 1000 nM (sheet 'Samples'); n = 1
# NQO1 = conditions: read-out: apparent Kd; compound concentrations:100 nM and 1000 nM (sheet 'Samples'); n = 1
# CSNK1A1 = conditions: read-out: apparent Kd; compound concentrations: 100 nM and 1000 nM (sheet 'Samples'), CATDS: 6.4218500177313606E-2; n = 1
# DDR1 = conditions: read-out: apparent Kd; compound concentrations: 100 nM and 1000 nM (sheet 'Samples'), CATDS: 5.0291994189884899E-2; n = 1
# DDR2 = conditions: read-out: apparent Kd; compound concentrations: 100 nM and 1000 nM (sheet 'Samples'), CATDS: 3.5910243594836001E-2; n = 1
# GAK = conditions: read-out: apparent Kd; compound concentrations: 100 nM and 1000 nM (sheet 'Samples'), CATDS: 5.4860090777902201E-2; n = 1
# MAPK11 = conditions: read-out: apparent Kd; compound concentrations: 100 nM and 1000 nM (sheet 'Samples'), CATDS: 3.4840518040238501E-2; n = 1
# MAPK8 = conditions: read-out: apparent Kd; compound concentrations: 100 nM and 1000 nM (sheet 'Samples'), CATDS: 4.6835981276276903E-2; n = 1
# PIK3CA = conditions: read-out: apparent Kd; compound concentrations: 100 nM and 1000 nM (sheet 'Samples'), CATDS: 4.2523993136959801E-2; n = 1
# PIK3CD = conditions: read-out: apparent Kd; compound concentrations: 100 nM and 1000 nM (sheet 'Samples'), CATDS: 5.28736711934766E-2; n = 1
# PRKD2 = conditions: read-out: apparent Kd; compound concentrations: 100 nM and 1000 nM (sheet 'Samples'), CATDS: 3.2417406243743098E-2; n = 1
# PRKD3 = conditions: read-out: apparent Kd; compound concentrations: 100 nM and 1000 nM (sheet 'Samples'), CATDS: 3.0540590804978299E-2; n = 1
# RIPK2 = conditions: read-out: apparent Kd; compound concentrations: 100 nM and 1000 nM (sheet 'Samples'), CATDS: 3.5796504024636501E-2; n = 1
# TNIK = conditions: read-out: apparent Kd; compound concentrations: 100 nM and 1000 nM (sheet 'Samples'), CATDS: 3.1361492555590703E-2; n = 1
# [1] = compound concentrations:100 nM and 1000 nM (sheet 'Samples')
compound,measurement,setting,value
Fc1ccc(-c2ncn(CCCN3CCOCC3)c2-c2ccncc2)cc1 [SB-210313],potency estimated from few doses,"CSNK1D; compound concentrations: 100 nM and 1000 nM (sheet 'Samples'), CATDS: 0.19836678982407999",1230 nM
same,potency estimated from few doses,"CSNK1E; compound concentrations: 100 nM and 1000 nM (sheet 'Samples'), CATDS: 0.16080040098047499",2020 nM
same,potency estimated from few doses,MAPK10; CATDS: 0.188105641093985,1380 nM
same,potency estimated from few doses,"MAPK14; compound concentrations: 100 nM and 1000 nM (sheet 'Samples'), CATDS: 0.26893269490410898",706 nM
same,potency estimated from few doses,MAPK9; CATDS: 0.212522711291111,1070 nM
COc1cc2c(cc1Nc1nc(Nc3ccsc3C(N)=O)c3cc[nH]c3n1)N(C(=O)CN(C)C)CCC2 [GSK2110236A],potency estimated from few doses,CLK1,1090 nM
same,potency estimated from few doses,CLK4; CATDS: 9.1933960168397902E-2,641 nM
same,potency estimated from few doses,FER,44.5 nM
same,potency estimated from few doses,FES,115 nM
same,potency estimated from few doses,IGF1R,16.3 nM
same,potency estimated from few doses,INSR,4.73 nM
same,potency estimated from few doses,PLK1,940 nM
same,potency estimated from few doses,PTK2,909 nM
Nc1ncnc2[nH]c(-c3ccccc3)nc12 [AH5015_KCGS],potency estimated from few doses,CLK4; CATDS: 0.40901388179724202,1090 nM
same,potency estimated from few doses,CSNK2A2,2320 nM
same,potency estimated from few doses,PDXK,1610 nM
N#Cc1ccc(Oc2nccc(-c3c(-c4ccc(F)cc4)ncn3C3CCNCC3)n2)cc1 [SB-242721],potency estimated from few doses,CSNK1D; [1],710 nM
same,potency estimated from few doses,CSNK1E; [1],1740 nM
same,potency estimated from few doses,MAPK14; [1],844 nM
same,potency estimated from few doses,MAPKAPK2; [1],496 nM
Fc1ccc(-c2ncn(C3CCNCC3)c2-c2ccnc(Oc3ccc(Oc4ccccc4)cc3)n2)cc1 [SB-245392],potency estimated from few doses,CSNK1D; [1],616 nM
same,potency estimated from few doses,CSNK1E; [1],1200 nM
same,potency estimated from few doses,IARS,2110 nM
same,potency estimated from few doses,MAPK14; [1],571 nM
same,potency estimated from few doses,NQO1,1710 nM
NC(=O)Cc1ccccc1Oc1nccc(-c2c(-c3ccc(F)cc3)ncn2C2CCNCC2)n1 [SB-264865],potency estimated from few doses,CSNK1D; [1],1300 nM
same,potency estimated from few doses,CSNK1E; [1],2030 nM
same,potency estimated from few doses,MAPK14; [1],418 nM
same,potency estimated from few doses,MAPKAPK2; [1],503 nM
CCNc1nccc(-c2c(-c3ccc(F)cc3)ncn2C2CCN(C)CC2)n1 [SB-226605],potency estimated from few doses,CSNK1A1,54.1 nM
same,potency estimated from few doses,"CSNK1D; compound concentrations: 100 nM and 1000 nM (sheet 'Samples'), CATDS: 0.15961937746466701",6.16 nM
same,potency estimated from few doses,"CSNK1E; compound concentrations: 100 nM and 1000 nM (sheet 'Samples'), CATDS: 8.6582359742075399E-2",24.7 nM
same,potency estimated from few doses,DDR1,116 nM
same,potency estimated from few doses,DDR2,495 nM
same,potency estimated from few doses,GAK,87 nM
same,potency estimated from few doses,MAPK10; CATDS: 6.8740436071955194E-2,44.8 nM
same,potency estimated from few doses,MAPK11,589 nM
same,potency estimated from few doses,"MAPK14; compound concentrations: 100 nM and 1000 nM (sheet 'Samples'), CATDS: 0.16984831376033699",5.38 nM
same,potency estimated from few doses,MAPK8,150 nM
same,potency estimated from few doses,MAPK9; CATDS: 9.88487925087526E-2,18 nM
same,potency estimated from few doses,"MAPKAPK2; compound concentrations: 100 nM and 1000 nM (sheet 'Samples'), CATDS: 7.0385751931635404E-2",42 nM
same,potency estimated from few doses,PIK3CA,220 nM
same,potency estimated from few doses,PIK3CD,98.1 nM
same,potency estimated from few doses,PRKD2,939 nM
same,potency estimated from few doses,PRKD3,1520 nM
same,potency estimated from few doses,RIPK2,504 nM
same,potency estimated from few doses,TNIK,1210 nM
